Calls of active or inactive are those of the source.
Tests used:
[1] = small molecules captured by biotinylated probe aFSTL3 – biochemical, small-molecule microarray, fluorescence 635/667, stem cell growth factor project, primary screen (AID 1064); details: higher = more signal;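 also: measures binding of the biotinylated anti-FSTL3 antibody to printed compounds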
[2] = binders from COS7 lysate, DM2A8 probe, primary screen, torsin A project, cell lysate, small-molecule microarray, fluorescence 635/667 (AID 1065); details: higher = more signal, COS7 lysate expressing mutant human TOR1A
[3] = small molecules captured by biotinylated probe aFGF2 – biochemical, small-molecule microarray, fluorescence 635/667, stem cell growth factor project, primary screen (AID 1067); details: higher = more signal;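 also: measures binding of biotinylated aFGF2 protein to printed compounds on slides; z-score merges feature fluorescence and signal-to-noise across triplicate slides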
[4] = small molecules captured by biotinylated probe aFGF10 – biochemical, small-molecule microarray, fluorescence 635/667, stem cell growth factor project, primary screen (AID 1071); details: higher = more signal;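 also: score merges 667 nm spot intensity and signal to noise from triplicate slides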
[5] = molecular target: Neurogenic locus notch homolog protein 2 (Homo sapiens) (UniProt Q04721); assay: small molecules binding Notch2 protein – biochemical, small-molecule microarray, 635 nm fluorescence, stem cell growth factors, primary screen (AID 1073); details: higher = more signal
[6] = molecular target: Pro-neuregulin-1, membrane-bound isoform (Homo sapiens) (UniProt Q02297); assay: small molecules binding neuregulin-1 protein – biochemical, small-molecule microarray, fluorescence 635/667, psychiatric disease protein project, primary screen (AID 1075); details: NRG1 binding, 635 nm fluorescence, higher = more signal;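 also: score combines 667 nm spot fluorescence with signal to noise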
[7] = test system: Neuregulin-1 EGF-like domain; assay: small molecules binding NRG1 EGF domain – biochemical, small-molecule microarray, 635 nm fluorescence, primary screen (AID 1081); details: higher = more signal;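 also: binding of the protein to compounds printed on small-molecule microarray slides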
[8] = FRG1 expression reporter modulators in myotubes – cell-based, C2C12 myotubes, firefly/Renilla luciferase, luminescence, FRG1 inhibition for FSHD, primary screen (AID 1084); details: FRG1 promoter luciferase, higher = more signal, called active from +8 up or from −8 down
[9] = small molecules captured by biotinylated probe aFST – biochemical, small-molecule microarray, fluorescence 635/667, stem cell growth factor project, primary screen (AID 1086); details: higher = more signal;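 also: score merges 667 nm fluorescence with signal-to-noise of each printed compound spot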
[10] = binders of probe aHhip on microarray, primary screen, stem cell growth factor project, biochemical, small-molecule microarray, fluorescence 635/667 (AID 1087); details: higher = more signal;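 also: score merges spot fluorescence at 667nm with spot signal to noise ratio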

Neurogenic locus notch homolog protein 2 (Homo sapiens), sequence (Q04721 whole entry, looked up, canonical isoform): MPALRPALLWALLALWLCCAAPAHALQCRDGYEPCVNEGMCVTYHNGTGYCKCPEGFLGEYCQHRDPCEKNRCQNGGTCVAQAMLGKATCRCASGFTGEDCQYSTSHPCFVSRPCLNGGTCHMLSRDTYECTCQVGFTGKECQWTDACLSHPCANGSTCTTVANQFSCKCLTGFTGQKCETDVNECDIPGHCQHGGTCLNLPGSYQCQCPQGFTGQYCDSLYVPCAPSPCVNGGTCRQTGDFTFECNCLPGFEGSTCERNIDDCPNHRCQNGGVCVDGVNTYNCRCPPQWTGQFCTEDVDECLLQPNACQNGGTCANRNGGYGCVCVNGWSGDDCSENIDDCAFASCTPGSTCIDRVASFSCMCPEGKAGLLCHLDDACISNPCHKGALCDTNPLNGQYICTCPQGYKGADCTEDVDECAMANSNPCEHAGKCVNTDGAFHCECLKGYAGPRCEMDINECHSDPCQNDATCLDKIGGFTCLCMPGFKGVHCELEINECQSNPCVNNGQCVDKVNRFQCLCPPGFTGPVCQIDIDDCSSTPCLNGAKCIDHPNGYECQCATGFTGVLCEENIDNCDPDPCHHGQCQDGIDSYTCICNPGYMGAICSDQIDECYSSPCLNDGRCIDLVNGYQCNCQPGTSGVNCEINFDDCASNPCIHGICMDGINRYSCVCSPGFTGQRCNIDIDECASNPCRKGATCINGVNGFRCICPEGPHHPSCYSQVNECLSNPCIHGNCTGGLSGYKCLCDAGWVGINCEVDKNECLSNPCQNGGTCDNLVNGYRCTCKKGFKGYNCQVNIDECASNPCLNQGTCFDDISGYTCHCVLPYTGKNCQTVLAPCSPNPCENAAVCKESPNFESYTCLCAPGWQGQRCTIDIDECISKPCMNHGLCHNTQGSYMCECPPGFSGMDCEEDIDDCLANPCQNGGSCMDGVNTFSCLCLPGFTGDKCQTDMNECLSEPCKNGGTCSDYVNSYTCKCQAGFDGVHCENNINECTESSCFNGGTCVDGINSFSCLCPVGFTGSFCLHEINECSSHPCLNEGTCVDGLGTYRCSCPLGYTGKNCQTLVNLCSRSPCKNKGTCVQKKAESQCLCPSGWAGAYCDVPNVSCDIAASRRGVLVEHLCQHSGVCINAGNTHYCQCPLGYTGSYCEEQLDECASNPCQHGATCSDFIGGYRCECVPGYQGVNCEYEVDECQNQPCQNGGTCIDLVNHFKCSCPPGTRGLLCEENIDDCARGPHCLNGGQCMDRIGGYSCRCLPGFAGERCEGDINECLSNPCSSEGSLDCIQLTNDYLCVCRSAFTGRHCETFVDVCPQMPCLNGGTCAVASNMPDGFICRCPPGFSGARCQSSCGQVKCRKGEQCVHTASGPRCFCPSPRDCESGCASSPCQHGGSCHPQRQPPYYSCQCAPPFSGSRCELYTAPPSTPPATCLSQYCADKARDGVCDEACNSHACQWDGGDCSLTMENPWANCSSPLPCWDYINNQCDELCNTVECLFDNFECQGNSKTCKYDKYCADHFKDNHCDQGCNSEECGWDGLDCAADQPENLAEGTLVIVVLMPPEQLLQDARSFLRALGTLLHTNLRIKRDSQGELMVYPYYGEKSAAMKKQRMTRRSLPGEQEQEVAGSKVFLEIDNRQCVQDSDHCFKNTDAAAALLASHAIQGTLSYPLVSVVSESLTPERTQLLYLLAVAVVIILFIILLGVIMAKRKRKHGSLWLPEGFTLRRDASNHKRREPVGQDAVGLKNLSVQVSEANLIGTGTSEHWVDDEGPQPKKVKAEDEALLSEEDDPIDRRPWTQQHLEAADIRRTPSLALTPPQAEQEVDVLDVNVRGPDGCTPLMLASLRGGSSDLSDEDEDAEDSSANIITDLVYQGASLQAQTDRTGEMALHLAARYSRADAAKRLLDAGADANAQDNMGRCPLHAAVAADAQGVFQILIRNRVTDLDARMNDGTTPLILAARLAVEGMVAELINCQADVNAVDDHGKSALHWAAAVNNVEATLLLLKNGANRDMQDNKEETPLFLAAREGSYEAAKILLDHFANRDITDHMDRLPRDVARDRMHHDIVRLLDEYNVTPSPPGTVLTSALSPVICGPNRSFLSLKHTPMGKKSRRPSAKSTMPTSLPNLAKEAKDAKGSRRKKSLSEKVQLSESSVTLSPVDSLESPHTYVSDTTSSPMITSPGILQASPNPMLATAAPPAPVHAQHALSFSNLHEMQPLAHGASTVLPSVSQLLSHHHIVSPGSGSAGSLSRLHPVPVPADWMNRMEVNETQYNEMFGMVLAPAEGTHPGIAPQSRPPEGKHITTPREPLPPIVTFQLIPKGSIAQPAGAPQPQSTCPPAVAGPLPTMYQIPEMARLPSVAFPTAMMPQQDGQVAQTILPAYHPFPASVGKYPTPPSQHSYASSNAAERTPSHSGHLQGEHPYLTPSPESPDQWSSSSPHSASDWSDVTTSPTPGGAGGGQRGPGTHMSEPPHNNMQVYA
Pro-neuregulin-1, membrane-bound isoform (Homo sapiens), sequence (Q02297 whole entry, looked up, the tested form may be a part, canonical isoform): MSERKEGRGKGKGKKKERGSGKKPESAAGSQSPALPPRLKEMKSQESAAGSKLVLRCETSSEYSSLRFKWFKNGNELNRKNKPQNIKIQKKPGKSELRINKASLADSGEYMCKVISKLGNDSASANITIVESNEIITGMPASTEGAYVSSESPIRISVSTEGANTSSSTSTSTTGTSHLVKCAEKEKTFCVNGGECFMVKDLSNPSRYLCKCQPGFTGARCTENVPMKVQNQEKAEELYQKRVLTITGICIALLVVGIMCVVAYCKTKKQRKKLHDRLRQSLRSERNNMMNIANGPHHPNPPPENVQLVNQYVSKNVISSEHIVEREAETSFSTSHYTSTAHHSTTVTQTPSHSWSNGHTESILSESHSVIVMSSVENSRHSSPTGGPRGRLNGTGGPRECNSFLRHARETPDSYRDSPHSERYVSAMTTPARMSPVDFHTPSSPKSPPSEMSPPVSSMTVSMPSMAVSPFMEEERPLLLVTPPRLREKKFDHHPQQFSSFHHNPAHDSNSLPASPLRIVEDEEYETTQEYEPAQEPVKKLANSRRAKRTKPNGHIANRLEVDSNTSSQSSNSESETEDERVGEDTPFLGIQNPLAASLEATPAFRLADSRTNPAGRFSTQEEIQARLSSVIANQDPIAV

SMILES	composite z-score [1]	composite z-score [2]	composite z-score [3]	composite z-score [4]	composite z-score [5]	composite z-score [6]	composite z-score [7]	z-score [8]	composite z-score [9]	composite z-score [10]
CC(C)[Si]1(C(C)C)O[C@@H](c2ccccc2)c2cc(C3CC3)nc(-c3ccccc3)c21	-0.324	-0.598	-0.0494	-0.0526	0.0397	-0.234	-0.717	0.178 (inactive)	-0.0973	0.0274
C#CCCCON=C1C[C@@H](O)[C@@H](O)[C@@H]2[C@@H]3C(=O)N(Cc4ccccc4)C(=O)[C@@H]3CC[C@H]12	-0.304	0.251	-0.116	0.317	0.69	0.197	-0.0787	-0.0765 (inactive)	0.149	-0.169
COc1ccc([Si](C)(C)[C@@H]2[C@@H](CCO)O[C@]3(C(=O)N(Cc4ccc(NC(C)=O)cc4)c4ccccc43)[C@H]2C)cc1	-0.189	1.05	-0.0049	1.18	1.47	1.66	1.24	-4.04 (inactive)	0.17	0.0373
O=C1C2=CC[C@H]3C(=O)N(Cc4ccc5c(c4)OCO5)C(=O)[C@H]3[C@H]2[C@H](O)[C@@H]2O[C@H]12	-0.319	0.295	-0.141	0.375	0.617	-0.149	-0.0029	0.593 (inactive)	0.407	-0.308
CCc1cc2c(nc1CC)CCN(CCC(C)=NOC(C)CN1CCCc3nc(C)c(C)cc31)C2 (stereo not given)	0.271	1.29	0.131	0.16	1.35	0.408	1.17	1.04 (inactive)	1.15	1.17
COC(=O)[C@H](C)NC(=O)CCC1CC(OC(=O)NCc2cccc3ccccc23)CC2(CCCC(COC(=O)NCC3CCCCC3)O2)O1 (stereo not given in full)	-0.641	0.585	-0.0775	0.406	1.34	1.06	1.16	0.619 (inactive)	0.715	0.21
COCCOC(=O)N1C(=O)[C@@]2(c3cc(C#CCNC(N)=O)ccc31)[C@H](c1ccccc1OCCO)N1[C@H](c3ccccc3)[C@H](c3ccccc3)OC(=O)[C@H]1[C@@H]2C(=O)N1CCN(c2ncccn2)CC1	0.202	1	0.0019	1.15	1.27	1.27	0.955	-1.69 (inactive)	0.141	-0.0618
C[C@H]1CC[C@@H](C(=O)O)N[C@@H]1c1ccc(C#CCN(C)C)cc1	-0.326	0.451	-0.0943	0.185	0.608	0.115	0.0934	-0.794 (inactive)	0.629	-0.119
CCCCC(=C=CC[C@H](O)c1ccccc1OCCO)C[C@H](O)COCc1ccccc1	-0.0094	0.273	-0.12	-0.249	-0.673	0.716	0.554	-1.01 (inactive)	0.324	-0.0296
COC(=O)CC=C[C@@H](C)[C@@H](C=NO[C@H](C)c1cn([C@@H]2COC[C@H]2O)nn1)OC	-0.276	0.563	-0.0914	0.37	0.268	-0.482	0.951	-0.954 (inactive)	0.0889	0.0024
COCCNC(=O)OCC1CCCC2(CC(OC(=O)NCCc3ccc(F)cc3)CC(CCC(=O)N[C@@H](C)C(=O)OC)O2)O1 (stereo not given in full)	-0.576	0.37	-0.132	0.632	1.1	0.511	0.777	-0.0861 (inactive)	0.347	-0.196
CC(=O)OC[C@H]1O[C@@H](ON=C[C@@H](C)[C@H](OCc2ccccc2)C(C)C)[C@H](OC(C)=O)[C@@H](OC(C)=O)[C@@H]1OC(C)=O	-0.624	1.69	-0.0959	0.372	0.55	-0.927	-1.19	-0.703 (inactive)	0.304	-0.134
CC1CC/C=C\[C@H]2OC34C=CCN(C(C)C)C(=O)[C@H]3N(CCCO)C(=O)[C@@H]4C2C(=O)O1 (stereo not given in full)	0.456	1.1	-0.175	0.245	-0.673	1.19	0.866	-0.345 (inactive)	-0.5	0.214
C[C@@H]1C=CCC(=O)OC[C@H](C)C(=O)N[C@@H](C)C(=O)OC1	-0.329	0.907	-0.162	0.0108	0.0057	-0.313	-0.0497	-0.98 (inactive)	0.258	-0.069
O=C(NN=C1C[C@@H](O)[C@@H](O)[C@@H]2[C@@H]3C(=O)N(c4ccc(F)cc4F)C(=O)[C@@H]3CC[C@@H]12)OCc1ccccc1	-0.105	0.361	-0.0845	0.215	0.283	0.113	-0.882	0.228 (inactive)	0.51	-0.0672
C=CCC(OC(C)=O)[C@@H]1[C@@H](N(Cc2cc3ccccc3o2)C(=O)Cc2ccc(F)cc2)c2cc(OCCCO)ccc2N1C(=O)Cc1ccc(OC)cc1 (stereo not given in full)	-0.115	0.102	-0.0409	0.351	-0.383	0.16	-0.707	-2.16 (inactive)	-0.0711	0.0373
Cc1ccc(S[C@]2(C(=O)NCC(F)(F)F)CC(=O)N(Cc3ccccc3Cl)[C@@H]2c2ccc(CO)cc2I)cc1	0.647	-0.193	-0.122	0.494	-1.23	2.01	1.21	-1.13 (inactive)	-0.611	-0.284

SMILES	composite z-score [1]	composite z-score [2]	composite z-score [3]	composite z-score [4]	composite z-score [5]	composite z-score [6]	composite z-score [7]	z-score [8]	composite z-score [9]	composite z-score [10]
O=C1O[C@@H](c2ccccc2)[C@@H](c2ccccc2)N2[C@@H](c3ccc(OCCO)cc3)[C@]3(C(=O)Nc4ccccc43)[C@@H](C(=O)N3CCN(c4ncccn4)CC3)[C@H]12	0.0612	0.574	-0.0493	0.267	1.25	1.27	1.34	-0.968 (inactive)	0.847	0.106
CC(C)NC(=O)[C@@]1(c2ccc([N+](=O)[O-])cc2)CC(=O)N(CC23CC4CC(CC(C4)C2)C3)[C@@H]1c1ccc(CO)cc1I	0.765	0.0289	0.11	0.252	0.931	0.607	0.964	-3.71 (inactive)	0.481	-0.0645
CCc1cc2c(nc1CC)CCN(CCC(C)=NOC[C@@H](O)[C@H]1O[C@@H]3OC(C)(C)O[C@@H]3[C@H]1O)C2	-0.436	0.273	-0.148	0.0851	0.191	0.146	0.335	1.35 (inactive)	0.0391	-0.0088
[N-]=[N+]=NCc1ccccc1[C@@H]1OC(c2ccc(OCCCO)cc2)=N[C@]1(Cc1ccccc1)C(=O)N1CCOCC1	0.351	1.51	0.122	0.875	1.55	1.68	1.25	-1.42 (inactive)	0.804	0.778
COc1ccc(O[C@@H]2[C@H](O)CO[C@H]2C=CC#Cc2ccccc2)cc1	-0.389	0.511	-0.159	0.0175	-0.22	0.068	-0.203	-0.606 (inactive)	-0.182	-0.0237
CC(C)=CCCC(C)=CCON=C1[C@H]2CCn3c(=O)n(Cc4cc5c(cc4Cl)OCO5)c(=O)n3[C@H]2[C@H](O)[C@@H]2O[C@H]12	-0.405	1.2	-0.0481	0.262	0.405	0.0535	0.177	0.752 (inactive)	0.661	-0.328
CN1C(=O)C2C=CC(C(O)c3ccc(Br)cc3)N(N(c3ccccc3)c3ccccc3)C2C1=O (stereo not given)	0.519	-0.225	0.301	0.125	1.09	0.181	0.985	0.162 (inactive)	0.576	-0.0618
CO[C@H]([C@@H](C)[C@H](OC)c1ccccc1)[C@H](C)[C@@H](OC)[C@H](C)C(C)=O	-0.426	-0.292	-0.0785	-0.154	-0.448	-0.383	-0.944	0.425 (inactive)	0.0432	2.49
O=C1[C@H]2[C@H]3[C@H](O)[C@H](O)CC(=NO[C@@H]4O[C@H](CO)[C@@H](O)[C@H](O)[C@H]4O)[C@H]3CC[C@H]2C(=O)N1Cc1ccc2c(c1)OCO2	0.606	1.53	-0.104	-0.103	-0.475	0.266	0.592	-0.0585 (inactive)	0.319	-0.132
COCCCNC(=O)[C@]1(CCC(=O)OC(C)(C)C)N=C(c2ccc(OCCCO)cc2)O[C@@H]1c1ccccc1N=[N+]=[N-]	0.0081	1.27	0.15	0.891	1.33	1.62	1.36	3.15 (inactive)	1.51	0.107
CCc1cc2c(nc1CC)CCN(CCC(C)=NO[C@@H](C)c1cc(-c3c(C)cc(C)cc3C)no1)C2	-0.291	0.0396	-0.126	-0.298	-0.89	0.191	-0.0858	-1.01 (inactive)	-0.119	0.0187
COC(=O)[C@H](C)NC(=O)CCC1CC(OC(=O)NCCc2ccc(F)cc2)CC2(CCCC(COC(=O)NCCc3ccc(Cl)cc3)O2)O1 (stereo not given in full)	-0.655	1.39	-0.0579	0.812	1.15	0.691	0.595	1.11 (inactive)	0.393	-0.0672
C#C[C@@H](CC)O[Si](C#Cc1ccc(Oc2ccccc2)cc1)(C(C)C)C(C)C	-0.321	0.438	-0.201	0.247	0.824	0.108	0.0426	0.364 (inactive)	0.168	-0.0193
COC(=O)[C@@]1(Cc2ccccc2)[C@H]2c3cc(C(=O)N4CCCC4)n(Cc4ccccn4)c3C[C@H]2CN1C(=O)c1ccccc1	0.731	0.415	0.589	1.14	1.52	2.18	1.35	2.5 (inactive)	1.65	0.257
O=C1[C@H]2[C@H]3[C@H](O)[C@H](O)CC(=NO[C@@H]4O[C@H](CO)[C@@H](O)[C@H](O)[C@H]4O)[C@@H]3CC[C@H]2C(=O)N1Cc1ccc2c(c1)OCO2	-0.401	-0.271	-0.166	0.112	0.737	0.542	0.974	0.118 (inactive)	0.181	-0.201
COc1ccc(O[C@H]2C=C[C@@H](c3ccccc3)O[C@@H]2CON=C[C@@H](C)[C@H](OCc2ccccc2)C(C)C)cc1	-0.397	-0.249	-0.168	-0.773	-0.936	-0.744	-0.921	-1.01 (inactive)	-0.623	-0.602

Source: PubChem BioAssay
